Measurements published in the supplement of paper PMC11732987, “Enantioselective OTUD7B fragment discovery through chemoproteomics screening and high-throughput optimisation” (Communications Chemistry, 2025).
Unmarked numbers belong to inactive results.

What was measured:
Experiment in all cases: log2 ratio of Biotin-Ahx-Ub-VS probe labelling (fragment/DMSO); higher = less target engagement (more negative = stronger competition), active = hit call of the paper (q ≤ 0.05, log2 ratio ≤ -1)
Settings in all cases: compound concentration: 200 uM; treatment time: 3 h
USP9X = USP9X (UniProt Q93008)
Summary of the method: (§1)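 HEK293T lysate in Tris/CHAPS/IGEPAL buffer with protease inhibitors (495 µg per sample) was given fragment at 200 µM or vehicle for 3 h, in triplicate. It then received Biotin-Ahx-Ub-VS at 0.5 µM final for 1 h. Labelled DUBs were NeutrAvidin-enriched, digested with LysC and trypsin, and run by diaPASEF LC-MS/MS. Values are average log2 fragment/vehicle ratios by unpaired t-test on global-median-normalised Spectronaut quantities of proteins with ≥2 unique peptides.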

UniProt O00487 = molecular target: UniProt O00487
Summary of the method: as §1

UniProt O00507 = molecular target: UniProt O00507
Summary of the method: as §1

UniProt P51784 = molecular target: UniProt P51784
Summary of the method: as §1

UniProt Q5T2D3 = molecular target: T1, UniProt Q5T2D3
T1 sequence (whole entry): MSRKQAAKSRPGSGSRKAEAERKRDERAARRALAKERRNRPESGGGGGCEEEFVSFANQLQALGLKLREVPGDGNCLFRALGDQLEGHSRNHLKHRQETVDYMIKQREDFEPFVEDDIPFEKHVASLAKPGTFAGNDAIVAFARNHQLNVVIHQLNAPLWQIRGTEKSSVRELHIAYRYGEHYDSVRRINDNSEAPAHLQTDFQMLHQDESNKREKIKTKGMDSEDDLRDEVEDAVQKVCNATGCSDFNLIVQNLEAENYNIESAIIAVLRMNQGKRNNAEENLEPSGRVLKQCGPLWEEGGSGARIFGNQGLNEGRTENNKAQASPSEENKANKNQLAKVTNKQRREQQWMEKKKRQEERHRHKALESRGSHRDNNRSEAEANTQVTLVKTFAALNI
Summary of the method: as §1

UniProt Q8TE49 = molecular target: T2, UniProt Q8TE49
T2 sequence (whole entry): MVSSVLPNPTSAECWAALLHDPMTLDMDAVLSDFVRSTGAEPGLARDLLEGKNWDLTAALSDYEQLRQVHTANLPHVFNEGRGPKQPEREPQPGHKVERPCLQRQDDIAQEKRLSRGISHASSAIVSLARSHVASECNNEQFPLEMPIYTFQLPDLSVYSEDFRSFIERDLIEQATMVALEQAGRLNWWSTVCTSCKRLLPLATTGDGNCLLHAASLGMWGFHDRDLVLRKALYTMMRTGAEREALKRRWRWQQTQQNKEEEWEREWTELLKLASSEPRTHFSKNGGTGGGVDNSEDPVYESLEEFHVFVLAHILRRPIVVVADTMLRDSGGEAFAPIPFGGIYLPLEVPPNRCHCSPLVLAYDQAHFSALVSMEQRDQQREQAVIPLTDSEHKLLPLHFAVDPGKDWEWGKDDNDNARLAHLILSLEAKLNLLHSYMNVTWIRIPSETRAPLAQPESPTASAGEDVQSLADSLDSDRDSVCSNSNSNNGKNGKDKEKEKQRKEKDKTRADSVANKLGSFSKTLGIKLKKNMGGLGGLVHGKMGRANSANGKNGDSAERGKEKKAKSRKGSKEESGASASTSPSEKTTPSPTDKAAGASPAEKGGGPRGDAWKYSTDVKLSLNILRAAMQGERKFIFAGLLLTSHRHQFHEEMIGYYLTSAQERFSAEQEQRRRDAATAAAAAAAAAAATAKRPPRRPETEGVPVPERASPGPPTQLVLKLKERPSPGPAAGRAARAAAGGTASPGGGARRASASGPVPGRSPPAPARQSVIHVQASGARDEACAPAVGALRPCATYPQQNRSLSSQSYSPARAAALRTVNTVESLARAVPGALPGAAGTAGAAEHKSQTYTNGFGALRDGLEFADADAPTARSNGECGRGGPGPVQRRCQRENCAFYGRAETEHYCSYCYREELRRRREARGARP
Summary of the method: as §1

UniProt Q9P2H5 = molecular target: T3, UniProt Q9P2H5
T3 sequence (whole entry): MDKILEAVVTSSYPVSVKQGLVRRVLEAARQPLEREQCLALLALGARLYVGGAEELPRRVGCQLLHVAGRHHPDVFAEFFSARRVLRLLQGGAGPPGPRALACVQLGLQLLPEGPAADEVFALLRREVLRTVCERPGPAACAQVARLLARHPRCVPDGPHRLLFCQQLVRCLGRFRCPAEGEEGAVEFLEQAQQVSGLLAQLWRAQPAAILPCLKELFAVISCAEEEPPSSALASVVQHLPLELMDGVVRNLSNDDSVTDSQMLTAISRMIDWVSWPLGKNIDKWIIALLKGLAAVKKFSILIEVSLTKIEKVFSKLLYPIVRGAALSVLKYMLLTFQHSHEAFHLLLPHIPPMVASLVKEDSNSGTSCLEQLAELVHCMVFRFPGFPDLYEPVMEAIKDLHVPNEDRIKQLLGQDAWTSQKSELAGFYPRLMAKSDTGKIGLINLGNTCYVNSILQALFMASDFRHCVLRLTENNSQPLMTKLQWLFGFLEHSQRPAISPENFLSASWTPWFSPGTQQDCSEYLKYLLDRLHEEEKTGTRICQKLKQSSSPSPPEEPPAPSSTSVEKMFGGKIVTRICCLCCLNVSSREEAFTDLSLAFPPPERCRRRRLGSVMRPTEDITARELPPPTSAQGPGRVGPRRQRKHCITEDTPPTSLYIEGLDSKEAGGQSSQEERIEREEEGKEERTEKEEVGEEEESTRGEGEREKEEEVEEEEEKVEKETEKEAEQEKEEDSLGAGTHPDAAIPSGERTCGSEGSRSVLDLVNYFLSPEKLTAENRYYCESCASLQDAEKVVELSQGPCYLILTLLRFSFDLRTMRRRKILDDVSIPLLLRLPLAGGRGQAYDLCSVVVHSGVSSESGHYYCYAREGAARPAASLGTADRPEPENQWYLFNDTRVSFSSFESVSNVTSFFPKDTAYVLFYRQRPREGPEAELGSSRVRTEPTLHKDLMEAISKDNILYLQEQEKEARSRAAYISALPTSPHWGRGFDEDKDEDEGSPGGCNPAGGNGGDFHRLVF
Summary of the method: as §1

UniProt Q9UGI0 = molecular target: T4, UniProt Q9UGI0
T4 sequence (whole entry): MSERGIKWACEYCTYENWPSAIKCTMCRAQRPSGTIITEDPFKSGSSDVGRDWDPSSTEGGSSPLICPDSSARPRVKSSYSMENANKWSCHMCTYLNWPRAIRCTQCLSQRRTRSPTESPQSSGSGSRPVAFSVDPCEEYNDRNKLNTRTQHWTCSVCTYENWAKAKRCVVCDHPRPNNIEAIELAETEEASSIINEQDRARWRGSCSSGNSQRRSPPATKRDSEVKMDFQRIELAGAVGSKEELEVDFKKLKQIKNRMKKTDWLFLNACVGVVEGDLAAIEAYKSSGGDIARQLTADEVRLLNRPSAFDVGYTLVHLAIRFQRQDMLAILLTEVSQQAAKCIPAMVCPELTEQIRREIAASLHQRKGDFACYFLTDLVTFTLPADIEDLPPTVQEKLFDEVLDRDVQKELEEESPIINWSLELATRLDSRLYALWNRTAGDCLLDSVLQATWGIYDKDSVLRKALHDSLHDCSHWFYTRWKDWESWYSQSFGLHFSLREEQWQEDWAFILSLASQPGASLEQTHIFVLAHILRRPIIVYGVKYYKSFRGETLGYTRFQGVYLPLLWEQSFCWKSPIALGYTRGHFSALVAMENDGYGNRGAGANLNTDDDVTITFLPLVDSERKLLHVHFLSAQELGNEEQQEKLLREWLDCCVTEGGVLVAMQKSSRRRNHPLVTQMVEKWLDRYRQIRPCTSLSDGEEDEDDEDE
Summary of the method: as §1

YOD1 = molecular target: T5, YOD1 (UniProt Q5VVQ6)
T5 sequence (whole entry): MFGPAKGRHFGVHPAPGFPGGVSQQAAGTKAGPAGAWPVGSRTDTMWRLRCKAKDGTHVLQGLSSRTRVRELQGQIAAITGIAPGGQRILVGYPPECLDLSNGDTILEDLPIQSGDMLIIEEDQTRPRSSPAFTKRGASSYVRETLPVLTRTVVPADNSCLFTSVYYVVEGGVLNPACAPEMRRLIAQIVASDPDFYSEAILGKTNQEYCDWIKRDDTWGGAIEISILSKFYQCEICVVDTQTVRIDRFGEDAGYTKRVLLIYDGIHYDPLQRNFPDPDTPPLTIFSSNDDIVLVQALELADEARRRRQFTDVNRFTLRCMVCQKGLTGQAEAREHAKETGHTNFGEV
Summary of the method: as §1

Sequence of UniProt P51784 (P51784 whole entry): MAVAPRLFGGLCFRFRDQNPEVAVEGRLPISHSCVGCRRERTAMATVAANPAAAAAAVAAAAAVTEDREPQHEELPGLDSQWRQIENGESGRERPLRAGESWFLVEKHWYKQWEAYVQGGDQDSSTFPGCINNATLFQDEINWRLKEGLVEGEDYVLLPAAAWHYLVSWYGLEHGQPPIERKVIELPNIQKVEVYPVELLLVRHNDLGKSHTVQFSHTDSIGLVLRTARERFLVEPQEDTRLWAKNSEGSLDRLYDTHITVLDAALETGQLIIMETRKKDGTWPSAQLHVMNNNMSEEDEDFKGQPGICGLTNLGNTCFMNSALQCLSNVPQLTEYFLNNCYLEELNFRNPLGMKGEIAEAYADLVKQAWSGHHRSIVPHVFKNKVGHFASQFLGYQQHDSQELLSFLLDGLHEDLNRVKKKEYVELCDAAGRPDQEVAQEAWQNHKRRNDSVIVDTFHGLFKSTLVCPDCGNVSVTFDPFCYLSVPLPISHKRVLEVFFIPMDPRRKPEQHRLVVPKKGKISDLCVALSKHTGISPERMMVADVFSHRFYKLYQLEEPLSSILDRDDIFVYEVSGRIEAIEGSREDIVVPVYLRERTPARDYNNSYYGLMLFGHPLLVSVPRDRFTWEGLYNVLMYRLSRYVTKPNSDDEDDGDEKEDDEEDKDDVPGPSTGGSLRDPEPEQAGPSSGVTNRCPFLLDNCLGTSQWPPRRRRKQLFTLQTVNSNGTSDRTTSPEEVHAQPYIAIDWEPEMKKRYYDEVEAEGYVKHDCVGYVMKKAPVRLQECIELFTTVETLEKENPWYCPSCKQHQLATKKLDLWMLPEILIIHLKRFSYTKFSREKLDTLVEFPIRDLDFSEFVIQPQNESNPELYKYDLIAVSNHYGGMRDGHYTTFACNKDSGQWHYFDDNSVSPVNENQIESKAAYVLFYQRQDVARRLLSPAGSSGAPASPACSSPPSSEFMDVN
Sequence of UniProt O00487 (O00487 whole entry): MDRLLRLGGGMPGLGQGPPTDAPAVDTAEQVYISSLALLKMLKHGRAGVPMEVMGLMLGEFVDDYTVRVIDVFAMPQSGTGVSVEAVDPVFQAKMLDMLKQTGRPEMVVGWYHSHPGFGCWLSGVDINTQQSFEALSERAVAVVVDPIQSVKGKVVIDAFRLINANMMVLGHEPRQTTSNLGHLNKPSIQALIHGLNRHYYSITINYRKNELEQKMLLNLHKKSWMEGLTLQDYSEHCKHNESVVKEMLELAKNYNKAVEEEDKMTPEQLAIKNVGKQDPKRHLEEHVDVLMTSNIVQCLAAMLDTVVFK
Sequence of USP9X (Q93008 whole entry, the tested form may be a part): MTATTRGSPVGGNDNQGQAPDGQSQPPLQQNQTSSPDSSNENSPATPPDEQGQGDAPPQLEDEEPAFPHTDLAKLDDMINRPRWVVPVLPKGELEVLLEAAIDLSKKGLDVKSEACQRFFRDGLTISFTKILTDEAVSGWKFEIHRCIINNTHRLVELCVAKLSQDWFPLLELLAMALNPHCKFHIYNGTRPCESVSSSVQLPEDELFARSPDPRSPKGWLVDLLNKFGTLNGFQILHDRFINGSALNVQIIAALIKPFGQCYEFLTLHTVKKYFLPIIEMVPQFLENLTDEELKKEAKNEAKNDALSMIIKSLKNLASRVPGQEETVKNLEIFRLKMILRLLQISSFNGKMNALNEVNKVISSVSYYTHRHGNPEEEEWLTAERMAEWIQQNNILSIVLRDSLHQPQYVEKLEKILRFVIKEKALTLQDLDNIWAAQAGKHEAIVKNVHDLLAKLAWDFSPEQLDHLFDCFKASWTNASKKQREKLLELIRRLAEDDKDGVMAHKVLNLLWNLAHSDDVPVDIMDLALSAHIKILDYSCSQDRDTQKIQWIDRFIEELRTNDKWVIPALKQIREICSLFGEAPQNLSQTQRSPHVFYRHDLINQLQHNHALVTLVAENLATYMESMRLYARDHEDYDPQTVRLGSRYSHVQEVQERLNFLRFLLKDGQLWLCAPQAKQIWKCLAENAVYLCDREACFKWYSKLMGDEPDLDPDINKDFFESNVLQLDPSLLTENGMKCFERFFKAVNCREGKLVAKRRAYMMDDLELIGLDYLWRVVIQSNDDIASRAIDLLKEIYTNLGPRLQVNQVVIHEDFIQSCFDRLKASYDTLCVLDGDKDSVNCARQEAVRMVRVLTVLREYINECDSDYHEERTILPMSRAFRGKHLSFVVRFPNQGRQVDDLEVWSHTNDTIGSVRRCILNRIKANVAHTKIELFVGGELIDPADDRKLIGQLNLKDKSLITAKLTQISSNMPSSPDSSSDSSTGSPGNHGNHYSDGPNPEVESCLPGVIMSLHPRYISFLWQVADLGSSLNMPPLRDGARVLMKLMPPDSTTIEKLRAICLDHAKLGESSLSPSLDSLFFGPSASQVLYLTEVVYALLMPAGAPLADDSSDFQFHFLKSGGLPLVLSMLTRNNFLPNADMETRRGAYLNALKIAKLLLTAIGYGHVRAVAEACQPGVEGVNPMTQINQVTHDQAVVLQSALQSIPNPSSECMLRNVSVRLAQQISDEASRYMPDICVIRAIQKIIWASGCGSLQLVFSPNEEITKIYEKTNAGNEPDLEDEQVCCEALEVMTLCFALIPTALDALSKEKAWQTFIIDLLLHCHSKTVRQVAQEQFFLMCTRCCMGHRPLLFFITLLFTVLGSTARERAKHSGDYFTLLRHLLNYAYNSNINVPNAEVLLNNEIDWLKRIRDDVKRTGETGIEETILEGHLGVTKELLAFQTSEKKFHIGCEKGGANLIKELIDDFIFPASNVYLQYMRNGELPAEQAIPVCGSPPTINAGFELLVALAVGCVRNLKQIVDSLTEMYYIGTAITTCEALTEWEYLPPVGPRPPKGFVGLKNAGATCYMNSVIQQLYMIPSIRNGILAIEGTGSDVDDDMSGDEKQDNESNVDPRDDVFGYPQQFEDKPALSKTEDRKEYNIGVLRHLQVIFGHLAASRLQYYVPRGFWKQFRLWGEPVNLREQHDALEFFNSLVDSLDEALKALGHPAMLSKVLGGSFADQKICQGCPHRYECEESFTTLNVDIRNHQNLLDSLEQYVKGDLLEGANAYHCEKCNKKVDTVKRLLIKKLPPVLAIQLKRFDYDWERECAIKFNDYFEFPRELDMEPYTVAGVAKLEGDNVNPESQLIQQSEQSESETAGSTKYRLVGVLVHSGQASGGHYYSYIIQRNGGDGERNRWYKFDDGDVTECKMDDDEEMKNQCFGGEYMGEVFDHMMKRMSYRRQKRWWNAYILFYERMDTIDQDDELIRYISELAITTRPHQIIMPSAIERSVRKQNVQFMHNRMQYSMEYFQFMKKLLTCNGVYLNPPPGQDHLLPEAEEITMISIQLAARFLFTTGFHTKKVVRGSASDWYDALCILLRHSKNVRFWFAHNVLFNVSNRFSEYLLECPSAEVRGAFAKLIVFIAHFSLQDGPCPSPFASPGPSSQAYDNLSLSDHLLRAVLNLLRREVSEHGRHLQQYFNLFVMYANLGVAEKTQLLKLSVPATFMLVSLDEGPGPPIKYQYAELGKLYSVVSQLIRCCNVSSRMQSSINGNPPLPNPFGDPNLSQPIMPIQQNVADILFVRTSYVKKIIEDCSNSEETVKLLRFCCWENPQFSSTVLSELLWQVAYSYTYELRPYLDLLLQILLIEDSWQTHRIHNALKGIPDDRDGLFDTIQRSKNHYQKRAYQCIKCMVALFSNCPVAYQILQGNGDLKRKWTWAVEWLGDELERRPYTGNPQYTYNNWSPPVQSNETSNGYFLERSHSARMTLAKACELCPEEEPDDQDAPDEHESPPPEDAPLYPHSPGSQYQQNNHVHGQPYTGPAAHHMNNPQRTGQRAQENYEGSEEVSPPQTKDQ

In the case of `O=C(CCl)NCC1(c2ccccc2)CC1`, the “log2 ratio of Biotin-Ahx-Ub-VS probe labelling” value (shortened to “log2 ratio”) (USP9X) is reported as -0.121, the “log2 ratio” value (UniProt O00487) is reported as -0.00244 and the “log2 ratio” value (UniProt O00507) is reported as 0.153. The “log2 ratio” value (UniProt P51784) was 0.117, the “log2 ratio” value (UniProt Q5T2D3) was -0.0752 and the “log2 ratio” value (UniProt Q8TE49) was -0.408. For the same compound, the “log2 ratio” value (UniProt Q9P2H5) was -0.071, the “log2 ratio” value (UniProt Q9UGI0) was -1.08 (active) and the “log2 ratio” value (YOD1) was 0.0857.
